# Key:
# Assay in all cases: PBM binding z-score (relative to random genomic background probes); higher = stronger binding; sequences stand for … in GC…GCGATTGACAGCGTAGAATGAAGG
# [1] = tested on: FXR:RXRa (NR concentration 270 nM, RXRa partner concentration 90 nM)
# In short: (§1)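 Ligand-free nuclear receptor dimers were bound for 1 h to custom Agilent 4×180K protein-binding microarrays. Detection used antibodies against each partner (one per run). Binding z-scores rest on regression-normalized fluorescence, with random background probes as the reference.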
# [2] = tested on: LXRa:RXRa (NR concentration 270 nM, RXRa partner concentration 90 nM)
# In short: as §1
# [3] = tested on: LXRa homodimer (NR concentration 270 nM)
# In short: as §1
# [4] = tested on: LXRb:RXRa (NR concentration 270 nM, RXRa partner concentration 90 nM)
# In short: as §1
# [5] = tested on: LXRb homodimer (NR concentration 270 nM)
# In short: as §1
# [6] = tested on: PPARa:RXRa (NR concentration 270 nM, RXRa partner concentration 90 nM)
# In short: as §1
# [7] = tested on: PPARg:RXRa (NR concentration 180 nM, RXRa partner concentration 90 nM)
# In short: as §1
# [8] = tested on: PPARg:RXRa 270nM:90nM, anti-RXR (NR concentration 270 nM, RXRa partner concentration 90 nM)
# In short: as §1
# [9] = tested on: PPARg:RXRa 30nM:10nM, anti-RXR (NR concentration 30 nM, RXRa partner concentration 10 nM)
# In short: as §1
# [10] = tested on: PPARg:RXRa 90nM:30nM, anti-RXR (NR concentration 90 nM, RXRa partner concentration 30 nM)
# In short: as §1
Sequence,PBM binding z-score [1],PBM binding z-score [2],PBM binding z-score [3],PBM binding z-score [4],PBM binding z-score [5],PBM binding z-score [6],PBM binding z-score [7],PBM binding z-score [8],PBM binding z-score [9],PBM binding z-score [10]
TCATATAGGTAAACAGGGGAAAGTCCGTAAGTTA,1.29,1.09,0.283,0.925,-0.0206,1.61,1.52,2.89,3.92,3.45
CCTCGGAGGACAACAGGAGGTCAGAACTGCCAGA,0.84,1.86,1.93,1.49,-0.518,1.78,0.525,-0.182,-0.754,-0.55
AGAATGAGGTTATACGTACATCAGGGAAGAAAGT,2.3,2.05,0.00405,1.58,0.14,3.24,2.46,2.42,0.777,1.66
ATCGAAAGGTCGATGTGAGTATAGAGAAAGGGAA,3.06,2.82,-0.178,2,0.549,3.35,1.66,1.77,1.02,1.33
ATCTCTAGGTCACAAGTTCAGTGAAAGAGAGGAC,3.91,4.68,3.14,3.08,2.24,4.35,6.67,5.95,3.16,5.39
GCGACTGGGGCAAAACAGGTTACCATAAGGTTGG,0.267,0.15,-0.287,0.476,-0.432,1.12,1.22,0.615,-0.338,-0.0458
GCATATAAGTAATACAAGGTGAAAGTCCGATTGT,0.578,0.301,0.499,0.331,-0.122,0.85,0.911,0.715,0.283,0.301
AAAATGAGGTTACCAAAGATCAGGGAAACGCTTG,2.21,6.37,-0.0548,3.4,-0.136,3.71,3.49,3.24,1.2,2.53
AGAATGAGTTTACCAAAGATCAGGGAAACGCTTG,-0.512,2.97,-0.355,-0.0367,-0.632,0.0717,0.658,0.55,0.448,0.452
TCGAGTAGGTGAGTCGGGGCATTCAGCCAACATA,-0.0608,-0.132,-0.66,0.164,-0.758,0.821,0.173,0.652,0.673,0.803
CTACCCAGGTGAACAAGGTCGTTGATTACTATTC,0.858,0.806,0.13,1.4,-0.485,1.99,0.957,0.672,0.076,0.194
CGTCAAAGTTCAAGGTGACGTAACAGAAAGCAGC,6.62,5.96,2.8,3.49,0.846,4.92,4.71,5.65,2.12,4.45
CCTAGCAGGCCAGGGTCACTCAAGCATTTCGCTT,2.38,1.67,-0.285,1.95,-1.05,3.1,0.907,1.65,-0.362,0.635
GCTAGCAGGCCATTTGGGTCTCTCAATGACGGGC,-0.43,-0.541,-0.417,-0.913,-1.24,-0.217,-0.0162,-0.509,-1.01,-0.9
TCTGGTAGATCAAAGGTTAAGAAAGCCGAAGCCT,1.8,2.1,0.139,2.08,-0.305,3.73,6.37,6.52,5.92,6.95
TCTTGTAGATCAAAGGTTAAGATAGCCGAAGCCT,1.76,2.11,0.243,2.23,0.104,4.83,8.74,8.06,8.48,9.71
CGTCCATGGTCAATGCTAGGTCAGTGAAAGCATT,0.15,0.428,0.451,0.222,-0.306,0.49,-0.131,-0.408,-0.327,-0.269
TCATATAGGTAAATGATAGGTGAAAGTCCGATCT,1.32,1.17,0.558,1.22,0.404,1.74,1.51,2.71,3.76,3.23
TGAATGAGGTTAAAGATCAGGTAACGTGGCGTCG,3.32,2.73,-0.204,1.82,0.134,4.75,5.6,5.96,4.89,6.01
CCTACTGGGCTATCAGGTCATTGATATCAACGTT,1.15,0.988,0.914,1.16,-0.189,2.01,1.45,2.47,0.664,2.01
AGAATGAGGTTATTAAGATCAGGTAATTGCGGTC,1.7,1.73,0.77,1.33,0.187,2.49,1.38,1.96,0.716,1.09
CCTTACGGGTCACCCCAGGTTATAGCATCGGAGT,5.74,6.63,1.25,4.43,-0.027,5.01,4.23,4.51,1.22,3.1
AGAACGAGGGCAATGAGTTGAGAGCACGGGTGGC,0.342,-0.0458,-0.343,-0.251,-0.332,1.42,1.39,1.17,-0.064,0.763
AATACAGGGTCATCGTAGGCCGGAGTACGCACAG,6.87,6.14,2.19,4.53,1.37,5.62,6.36,5.92,2.34,4.59
TCATATAGGTAATACAGGTGAAAGTTGGCATCTA,1.53,1.59,0.587,1.49,0.359,2.79,3.47,4.06,4.44,4.48

# — the supplement of paper PMC6555819
